Active and inactive are the calls of the source.

The subject of assay [1] is PRMT1 (protein arginine N-methyltransferase 1). The assay can be described thus: small molecules binding arginine methyltransferase PRMT1 – biochemical, small-molecule microarray, 635 nm fluorescence, primary screen (AID 1088).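 Note: binding of Prmt1 protein to compounds spotted on small-molecule microarray slides.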 The following applies: higher = more signal.
Assay [2] can be described thus: growth effects on S. cerevisiae YJM789 – YJM789 clinical isolate, OD600, 24 h, basal, primary screen (AID 1089).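 Note: growth of clinical yeast isolate S. cerevisiae YJM 789 seeded 1000 cells per well; test concentration not given here.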 Particulars: higher = more signal, called active from +8 up or from −8 down.
The nature of assay [3]: S. pombe growth modifiers, basal conditions – strain 972, OD600, 24 h, no modulator, primary screen (AID 1090).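 Note: basal condition with compound alone and no growth modifier present; test concentration not given here.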 The following applies: S. pombe 972 growth, higher = more signal, called active from +8 up or from −8 down.
The nature of assay [4]: budding yeast growth modifiers under rapamycin – strain BY4716, OD600, 96 h, primary screen (AID 1091). Note: test concentration not given here. Particulars: S. cerevisiae BY4716 + rapamycin, higher = more signal, called active from +8 up or from −8 down.
Assay [5] concerns the target Torsin-1A-interacting protein 2 (Homo sapiens) (UniProt Q8NFQ8). The assay can be described thus: small molecules binding lysate-expressed LULL1 – cell lysate, human LULL1 lysate, 635/667 nm fluorescence, primary screen (AID 1092).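 Note: probe is lysate of COS7 cells overexpressing human LULL1; score merges per-feature 667 nm fluorescence with signal-to-noise.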 The following applies: small-molecule microarray, hLULL1 lysate binding, 635 nm fluorescence; higher = more signal.
A short description of assay [6]: optical density change of DRC41 E. coli – strain DRC41, OD650, 24 h, E. coli filamentation project, primary screen (AID 1093).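 Note: MC1000 strain lacking acrAB efflux and sulA so SOS filamentation is blocked; test concentration not given here.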 The following applies: E. coli DRC41 growth, higher = more signal, called active from +8 up or from −8 down.
A short description of assay [7]: probe aLefty2 binding to arrayed compounds – biochemical, biotinylated probe, 635/667 nm fluorescence, primary screen (AID 1094).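 Note: score merges spot fluorescence near 667 nm with spot signal-to-noise ratio.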 The following applies: small-molecule microarray, higher = more signal.
The test system of assay [8] is Noggin (protein binding on small-molecule microarray). The assay can be described thus: small molecules binding Noggin protein – biochemical, 635/667 nm fluorescence, primary screen (AID 1095).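 Note: score merges 667 nm feature fluorescence with signal to noise over triplicate slides.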 The following applies: 635 nm fluorescence, higher = more signal.
For assay [9], the target named is Neurogenic locus notch homolog protein 3 (Homo sapiens) (UniProt Q9UM47). The assay can be described thus: small molecules binding NOTCH3 protein – biochemical, 635/667 nm fluorescence, primary screen (AID 1096). The following applies: small-molecule microarray, 635 nm fluorescence, higher = more signal.
Assay [10] is described as follows: probe aEGFR binding to arrayed compounds – biochemical, biotinylated probe, 635/667 nm fluorescence, primary screen (AID 1097).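 Note: probe is a biotinylated anti-EGFR antibody binding compounds printed on slides; score combines fluorescence near 667 nm and signal to noise of each spot.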 The following applies: small-molecule microarray, higher = more signal.
For assay [11], the system named is Plasmodium falciparum Sir2 (PF13_0152, Sir2A). The assay can be described thus: Plasmodium falciparum Sir2A binding compounds – biochemical, small-molecule microarray, 635 nm fluorescence, primary screen (AID 1098).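 Note: score merges spot fluorescence intensity with its signal-to-noise ratio.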 Particulars: fluorescence 635 nm, higher = more signal.
The nature of assay [12]: probe aDKK1 binding to arrayed compounds – biochemical, biotinylated probe, 635/667 nm fluorescence, primary screen (AID 1099).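 Note: score merges 667nm spot fluorescence with signal to noise across triplicate slides; reference of the scale not given here.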 The following applies: small-molecule microarray, higher = more signal.
Assay [13] can be described thus: probe aCHRDL2 binding to arrayed compounds – biochemical, biotinylated probe, 635/667 nm fluorescence, primary screen (AID 1100). The following applies: small-molecule microarray, higher = more signal.
Assay [14] is described as follows: change in splice reporter luminescence, either direction, cell-based, HEK293, spliceosome inhibition project, primary screen (AID 1101).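 Note: HEK293 cells carrying a splicing-competent luciferase reporter gene; test concentration not given here.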 Particulars: HEK293 splicing luciferase reporter, 24 h, higher = more signal, called active from +8 up or from −8 down.
Assay [15] has as its target Fibroblast growth factor 10 (Homo sapiens) (UniProt O15520). The assay can be described thus: compounds binding fibroblast growth factor 10 – biochemical, small-molecule microarray, 635 nm fluorescence, primary screen (AID 1102). Particulars: FGF10 binding, fluorescence 635 nm, higher = more signal.
For assay [16], the system named is glycogen synthase kinase-3 (GSK3A per assay name; protocol says GSK3B). The assay can be described thus: compounds binding glycogen synthase kinase-3 – biochemical, small-molecule microarray, 635 nm fluorescence, GSK3A, primary screen (AID 1103). Note: the record names both GSK3A and GSK3B. Particulars: fluorescence 635 nm, higher = more signal.
For assay [17], the target named is Epidermal growth factor receptor (Homo sapiens) (UniProt P00533). The assay can be described thus: compounds binding epidermal growth factor receptor – biochemical, small-molecule microarray, 635 nm fluorescence, primary screen (AID 1104).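 Note: score merges 667 nm emission intensity with spot signal to noise over triplicate slides.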 Particulars: EGFR binding, higher = more signal.
The target of assay [18] is Follistatin-related protein 3 (Homo sapiens) (UniProt O95633). The assay can be described thus: compounds binding follistatin-related protein 3 – biochemical, small-molecule microarray, 635 nm fluorescence, primary screen (AID 1105).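 Note: score merges emission near 667 nm and signal to noise per printed spot across three slides.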 Particulars: FSTL3 binding, higher = more signal.
Assay [19] addresses Dickkopf-related protein 1 (Homo sapiens) (UniProt O94907). The assay can be described thus: small molecules binding DKK1 protein – biochemical, small-molecule microarray, 635 nm fluorescence scan, primary screen (AID 1106).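 Note: score merges emission near 667 nm with signal to noise over three replicate slides.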 Particulars: higher = more signal.
Assay [20] relates to Inhibin beta A chain (activin A). The assay can be described thus: small molecules binding activin A – biochemical, small-molecule microarray, 635 nm fluorescence scan, primary screen (AID 1107).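 Note: mouse activin A protein probed at 4.33 µg/mL on printed slides; score merges bound-protein fluorescence near 667 nm with spot signal-to-noise.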 The following applies: INHBA, higher = more signal.

Chain of Fibroblast growth factor 10 (Homo sapiens) (O15520 whole entry, looked up): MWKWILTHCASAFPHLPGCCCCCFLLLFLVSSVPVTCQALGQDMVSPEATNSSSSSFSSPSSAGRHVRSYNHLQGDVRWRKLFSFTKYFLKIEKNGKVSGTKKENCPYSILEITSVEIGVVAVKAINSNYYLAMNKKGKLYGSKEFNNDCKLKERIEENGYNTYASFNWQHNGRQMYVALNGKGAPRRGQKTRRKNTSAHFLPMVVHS
Chain of Neurogenic locus notch homolog protein 3 (Homo sapiens) (Q9UM47 whole entry, looked up): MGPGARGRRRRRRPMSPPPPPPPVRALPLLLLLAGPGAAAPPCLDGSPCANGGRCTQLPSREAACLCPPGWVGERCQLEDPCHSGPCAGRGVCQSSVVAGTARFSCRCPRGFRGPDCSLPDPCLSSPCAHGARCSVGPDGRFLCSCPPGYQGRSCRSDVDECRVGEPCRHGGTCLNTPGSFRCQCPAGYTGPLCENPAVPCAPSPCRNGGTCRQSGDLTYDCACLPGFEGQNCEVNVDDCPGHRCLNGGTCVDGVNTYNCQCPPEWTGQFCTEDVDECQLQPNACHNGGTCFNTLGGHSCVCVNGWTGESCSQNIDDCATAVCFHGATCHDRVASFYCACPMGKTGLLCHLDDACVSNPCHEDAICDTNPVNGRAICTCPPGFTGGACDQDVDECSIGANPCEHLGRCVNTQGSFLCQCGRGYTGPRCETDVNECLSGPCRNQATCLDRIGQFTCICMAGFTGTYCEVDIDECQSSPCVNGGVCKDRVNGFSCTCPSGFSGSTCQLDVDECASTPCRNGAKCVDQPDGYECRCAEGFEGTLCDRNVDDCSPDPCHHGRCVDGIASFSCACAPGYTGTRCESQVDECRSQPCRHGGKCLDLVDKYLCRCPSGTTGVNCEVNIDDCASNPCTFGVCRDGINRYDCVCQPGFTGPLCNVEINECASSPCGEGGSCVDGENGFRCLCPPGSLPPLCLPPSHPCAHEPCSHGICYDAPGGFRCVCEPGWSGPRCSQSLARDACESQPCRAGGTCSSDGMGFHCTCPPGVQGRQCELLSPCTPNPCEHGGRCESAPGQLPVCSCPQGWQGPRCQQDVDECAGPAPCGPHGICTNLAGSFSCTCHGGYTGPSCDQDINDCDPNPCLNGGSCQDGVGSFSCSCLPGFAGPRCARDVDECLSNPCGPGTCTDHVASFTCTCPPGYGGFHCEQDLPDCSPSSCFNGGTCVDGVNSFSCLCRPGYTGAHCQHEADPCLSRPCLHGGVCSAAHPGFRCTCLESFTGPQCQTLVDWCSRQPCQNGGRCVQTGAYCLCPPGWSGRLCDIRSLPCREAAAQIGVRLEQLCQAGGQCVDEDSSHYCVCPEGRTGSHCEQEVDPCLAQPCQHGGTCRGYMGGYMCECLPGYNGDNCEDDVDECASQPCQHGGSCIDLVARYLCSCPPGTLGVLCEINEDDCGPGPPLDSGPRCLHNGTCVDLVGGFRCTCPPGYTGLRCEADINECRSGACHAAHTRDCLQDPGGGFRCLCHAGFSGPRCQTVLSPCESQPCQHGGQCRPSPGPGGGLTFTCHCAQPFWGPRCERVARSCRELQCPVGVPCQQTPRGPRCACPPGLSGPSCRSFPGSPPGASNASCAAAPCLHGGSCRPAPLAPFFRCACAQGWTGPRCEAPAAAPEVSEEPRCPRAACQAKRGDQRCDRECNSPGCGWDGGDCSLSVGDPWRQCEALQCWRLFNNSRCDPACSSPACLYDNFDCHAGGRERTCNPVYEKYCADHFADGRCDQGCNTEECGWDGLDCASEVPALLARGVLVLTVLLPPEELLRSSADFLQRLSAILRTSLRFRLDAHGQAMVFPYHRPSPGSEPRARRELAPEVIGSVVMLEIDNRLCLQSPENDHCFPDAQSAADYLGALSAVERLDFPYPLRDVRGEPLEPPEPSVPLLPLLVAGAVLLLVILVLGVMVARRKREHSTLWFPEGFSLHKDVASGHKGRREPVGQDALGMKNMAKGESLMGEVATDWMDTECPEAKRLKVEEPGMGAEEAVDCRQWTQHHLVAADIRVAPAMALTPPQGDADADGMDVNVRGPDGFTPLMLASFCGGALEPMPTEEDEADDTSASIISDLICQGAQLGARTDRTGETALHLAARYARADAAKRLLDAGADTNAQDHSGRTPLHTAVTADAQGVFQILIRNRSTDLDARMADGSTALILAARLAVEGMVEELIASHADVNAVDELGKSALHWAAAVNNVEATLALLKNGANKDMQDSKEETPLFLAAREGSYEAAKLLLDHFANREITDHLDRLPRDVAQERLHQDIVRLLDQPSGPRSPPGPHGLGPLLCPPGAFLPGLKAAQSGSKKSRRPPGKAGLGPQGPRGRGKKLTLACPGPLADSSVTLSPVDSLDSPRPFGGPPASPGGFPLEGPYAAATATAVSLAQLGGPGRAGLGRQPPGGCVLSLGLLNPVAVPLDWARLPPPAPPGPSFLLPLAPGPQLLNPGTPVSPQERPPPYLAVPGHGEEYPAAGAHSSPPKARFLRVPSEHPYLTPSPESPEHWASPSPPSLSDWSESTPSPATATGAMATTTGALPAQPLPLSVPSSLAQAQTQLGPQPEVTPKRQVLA
Chain of Torsin-1A-interacting protein 2 (Homo sapiens) (Q8NFQ8 whole entry, looked up): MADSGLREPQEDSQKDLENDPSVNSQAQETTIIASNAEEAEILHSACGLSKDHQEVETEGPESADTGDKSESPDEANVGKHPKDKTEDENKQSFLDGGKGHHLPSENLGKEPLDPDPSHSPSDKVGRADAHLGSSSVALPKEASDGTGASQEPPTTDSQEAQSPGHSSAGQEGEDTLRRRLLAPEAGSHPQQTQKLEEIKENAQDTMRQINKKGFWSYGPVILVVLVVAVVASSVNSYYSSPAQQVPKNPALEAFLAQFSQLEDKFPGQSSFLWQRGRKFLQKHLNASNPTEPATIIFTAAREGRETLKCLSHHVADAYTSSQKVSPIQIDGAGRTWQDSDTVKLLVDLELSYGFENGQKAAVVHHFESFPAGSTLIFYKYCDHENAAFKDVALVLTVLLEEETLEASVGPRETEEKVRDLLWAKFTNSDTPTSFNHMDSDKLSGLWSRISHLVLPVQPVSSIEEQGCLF
Chain of Dickkopf-related protein 1 (Homo sapiens) (O94907 whole entry, looked up): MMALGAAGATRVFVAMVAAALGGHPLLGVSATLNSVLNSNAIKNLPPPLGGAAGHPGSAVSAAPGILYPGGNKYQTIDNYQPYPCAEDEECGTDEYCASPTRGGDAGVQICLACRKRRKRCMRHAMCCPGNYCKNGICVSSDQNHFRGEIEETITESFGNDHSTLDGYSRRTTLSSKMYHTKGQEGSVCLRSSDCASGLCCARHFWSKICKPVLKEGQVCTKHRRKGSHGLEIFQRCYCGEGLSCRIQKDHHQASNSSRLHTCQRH
Chain of Epidermal growth factor receptor (Homo sapiens) (P00533 whole entry, looked up): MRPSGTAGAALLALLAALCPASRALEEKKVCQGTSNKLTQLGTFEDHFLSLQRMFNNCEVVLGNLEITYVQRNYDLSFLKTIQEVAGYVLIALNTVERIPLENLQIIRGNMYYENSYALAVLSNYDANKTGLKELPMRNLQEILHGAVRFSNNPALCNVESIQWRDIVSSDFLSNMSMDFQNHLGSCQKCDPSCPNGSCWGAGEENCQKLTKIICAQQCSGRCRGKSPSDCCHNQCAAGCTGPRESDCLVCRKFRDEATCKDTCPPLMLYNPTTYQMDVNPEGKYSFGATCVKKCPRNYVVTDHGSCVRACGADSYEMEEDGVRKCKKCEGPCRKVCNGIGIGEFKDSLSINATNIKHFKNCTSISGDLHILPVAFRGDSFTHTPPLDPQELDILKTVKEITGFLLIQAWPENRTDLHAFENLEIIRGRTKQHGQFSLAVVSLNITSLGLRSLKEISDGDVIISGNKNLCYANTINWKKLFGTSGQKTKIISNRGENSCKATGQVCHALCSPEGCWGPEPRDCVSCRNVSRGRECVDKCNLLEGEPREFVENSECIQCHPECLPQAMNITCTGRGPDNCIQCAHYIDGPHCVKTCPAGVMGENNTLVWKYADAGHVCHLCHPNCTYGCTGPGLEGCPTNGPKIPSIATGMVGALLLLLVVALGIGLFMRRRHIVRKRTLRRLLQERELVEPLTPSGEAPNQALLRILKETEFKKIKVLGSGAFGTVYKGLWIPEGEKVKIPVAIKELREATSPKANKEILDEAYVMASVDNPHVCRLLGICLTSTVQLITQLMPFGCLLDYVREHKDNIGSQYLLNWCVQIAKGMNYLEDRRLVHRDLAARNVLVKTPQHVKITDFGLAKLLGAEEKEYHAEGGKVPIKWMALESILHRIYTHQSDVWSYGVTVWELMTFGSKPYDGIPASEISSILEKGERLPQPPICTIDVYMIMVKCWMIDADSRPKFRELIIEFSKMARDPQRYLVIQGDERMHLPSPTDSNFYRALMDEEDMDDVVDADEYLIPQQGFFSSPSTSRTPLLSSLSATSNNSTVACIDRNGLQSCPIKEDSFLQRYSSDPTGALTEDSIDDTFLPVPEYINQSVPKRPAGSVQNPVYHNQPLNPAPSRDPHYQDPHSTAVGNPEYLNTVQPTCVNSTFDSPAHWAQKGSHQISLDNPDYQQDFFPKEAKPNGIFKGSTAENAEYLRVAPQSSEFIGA
Chain of Follistatin-related protein 3 (Homo sapiens) (O95633 whole entry, looked up): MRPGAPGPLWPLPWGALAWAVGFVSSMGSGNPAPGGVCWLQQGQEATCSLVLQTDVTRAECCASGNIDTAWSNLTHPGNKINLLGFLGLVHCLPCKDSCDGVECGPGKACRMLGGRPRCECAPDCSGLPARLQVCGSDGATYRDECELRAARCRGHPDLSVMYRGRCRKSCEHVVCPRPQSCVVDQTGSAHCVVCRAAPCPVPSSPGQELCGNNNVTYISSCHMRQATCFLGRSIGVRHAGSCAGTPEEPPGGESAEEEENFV

With `CCOC(=O)[C@H](Cc1ccccc1)NC(=O)CCC1CC(OC(=O)NCc2ccc3c(c2)OCO3)CC2(CCCC(COC(=O)NCCCN3CCCC3=O)O2)O1` (stereo not given in full), the composite z-score was 1.55 in assay [1]; 2.08 in [5]; -0.117 in assay [7]; 0.579 in assay [8]; 1 in [9]; -0.02 in assay [10]. Besides, the composite z-score in [11] was 0.465; in assay [12], -0.505; in [13] it was -0.431; in [15], 0.573; in [16] it was 0.852; in [17], 0.494. Moreover, the composite z-score turned out to be 0.645 in [18], 0.543 in [19] and 0.312 in assay [20]. The z-score was -0.395 (inactive) in [2]; 0.0418 (inactive) in [3]; -0.0655 (inactive) in [4]; 0.187 (inactive) in [6]; -0.199 (inactive) in assay [14].

As to `CON=C(C)CCC(=O)OC[C@H]1O[C@H](C#Cc2ccccc2)C=C[C@@H]1Oc1ccc(C)cc1`, the composite z-score in assay [1] was 1.06; in assay [5] it was 0.756; in assay [7], -0.143; in [8] it was 0.351; in assay [9], 0.326; in assay [10], -0.0363. Moreover, the composite z-score was 0.699 in assay [11]; 0.0281 in assay [12]; -0.22 in [13]; 0.19 in assay [15]; -0.252 in [16]; 0.252 in assay [17]. Also, the composite z-score in assay [18] was found to be 0.407; in assay [19] it was 0.572; in [20], 0.719. In addition, the z-score in [2] was 1.42 (inactive); in assay [3], -14.2 (active); in [4] it was 1.52 (inactive); in assay [6] it was 0.149 (inactive); in assay [14], 0.825 (inactive).

As to `CCOC(=O)[C@H](Cc1ccccc1)NC(=O)CCC1CC(OC(=O)NCc2cccc3ccccc23)CC2(CCCC(COC(=O)NCCc3ccccc3OC)O2)O1` (stereo not given in full), the composite z-score in assay [1] is 1.4; in assay [5] it was 1.95; in assay [7] it was 0.0108; in assay [8], 0.591; in [9] it was 0.819; in [10], -0.0396. Further, the composite z-score in assay [11] was 0.405; in assay [12], -0.0537; in assay [13], -0.409; in assay [15], 0.791; in assay [16] it was 0.583; in assay [17], 0.454. The composite z-score in assay [18] is 1.07; in assay [19], 0.331; in assay [20], -0.251. Also, the z-score was 0.105 (inactive) in assay [2]; 0.503 (inactive) in [3]; 0.296 (inactive) in assay [4]; -0.164 (inactive) in assay [6]; 0.223 (inactive) in [14].

Take `C[C@H]1CC[C@H]2C(=O)N[C@H](Cc3ccccc3)C(=O)N2[C@@H]1c1ccccc1`: the composite z-score in assay [1] was -0.0481; in assay [5], 0.217; in assay [7] it was -0.17; in [8], 0.413; in assay [9], -0.304; in assay [10], -0.0794. Also, the composite z-score is -0.427 in assay [11]; 0.176 in assay [12]; -0.225 in assay [13]; 0.136 in [15]; -0.0595 in [16]; 0.353 in assay [17]. For the same molecule, the composite z-score stood at 0.185 in [18], 0.768 in assay [19] and 0.595 in assay [20]. Besides, the z-score in [2] is 0.492 (inactive); in assay [3], 0.0432 (inactive); in assay [4] it was -0.489 (inactive); in [6], 0.805 (inactive); in assay [14], -0.0985 (inactive).

For the molecule `CO[C@@H]1[C@H](O)CO[C@H]1C=Cc1ccccc1`, the composite z-score in assay [1] is 0.524; in [5], 0.363; in assay [7] it was -0.0895; in [8], 0.396; in [9], 0.0872; in [10] it was -0.0581. The composite z-score in [11] is 1.55; in assay [12], -0.261; in assay [13] it was -0.41; in [15] it was 0.961; in assay [16] it was -0.135; in assay [17], 0.0571. The composite z-score turned out to be 0.211 in assay [18], 0.365 in assay [19] and 0.512 in assay [20]. The z-score in assay [2] was 0.335 (inactive); in [3], -1.14 (inactive); in assay [4], -0.376 (inactive); in [6], 0.447 (inactive); in assay [14], -0.0979 (inactive).
